Test results reported in PubChem BioAssay (Tox21).
Records with an inconclusive call do not appear. The source made the active and inactive calls. Unless noted, calls come from the whole dose curve; as a rule, active = well fitted curve in the direction sought with a large enough effect in the repeat runs; inconclusive = weak or mixed curves; inactive = no such curve, though single readings can be large; an effect the other way counts as inactive or inconclusive.

How the values were obtained:
[1] = tested on: thyroid hormone receptor (rat, GH3 cells); test: qHTS assay to identify small molecule agonists of the thyroid receptor (TR) signaling pathway (AID 743066; calls by dose curve)
[2] = qHTS assay to identify small molecule antagonists of the estrogen receptor alpha (ER-alpha) signaling pathway - cell viability counter screen (AID 743074; calls by dose curve;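 note: HEK293 cells carrying ER-alpha-UAS-bla reporter stimulated with 17beta-estradiol; nearly all actives have a fitted effect of over 45% in size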)
[3] = qHTS assay to identify small molecule antagonists of the estrogen receptor alpha (ER-alpha) signaling pathway using the BG1 cell line - cell viability counter screen (AID 743081);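 note: compound given together with 17beta-estradiol as the ER stimulus; nearly all actives have a fitted effect of over 45% in size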; note: potency is the fitted concentration of half-maximal effect
[4] = qHTS assay to identify small molecule antagonists of the estrogen receptor alpha (ER-alpha) signaling pathway using the BG1 cell line (AID 743080; calls by dose curve;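 note: BG1 cells stimulated with 17beta-estradiol alongside compound; nearly all actives have a fitted effect of over 25% in size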; note: potency is the fitted concentration of half-maximal effect)
In short: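 BG1-Luc-4E2 cells (endogenous full-length ER-alpha, 4xERE luciferase) hormone-starved 5 days in charcoal-stripped FBS, plated 4,000/well for 24 h, then compound plus 17beta-estradiol for 21.5 h at 37 C; ONE-Glo luminescence read.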

[5] = target: Aromatase (Homo sapiens) (UniProt P11511); test: qHTS assay to identify aromatase inhibitors (AID 743083); note: nearly all actives have a fitted effect of over 55% in size; note: potency is the fitted concentration of half-maximal effect
Chain of Aromatase (Homo sapiens) (P11511 whole entry, looked up): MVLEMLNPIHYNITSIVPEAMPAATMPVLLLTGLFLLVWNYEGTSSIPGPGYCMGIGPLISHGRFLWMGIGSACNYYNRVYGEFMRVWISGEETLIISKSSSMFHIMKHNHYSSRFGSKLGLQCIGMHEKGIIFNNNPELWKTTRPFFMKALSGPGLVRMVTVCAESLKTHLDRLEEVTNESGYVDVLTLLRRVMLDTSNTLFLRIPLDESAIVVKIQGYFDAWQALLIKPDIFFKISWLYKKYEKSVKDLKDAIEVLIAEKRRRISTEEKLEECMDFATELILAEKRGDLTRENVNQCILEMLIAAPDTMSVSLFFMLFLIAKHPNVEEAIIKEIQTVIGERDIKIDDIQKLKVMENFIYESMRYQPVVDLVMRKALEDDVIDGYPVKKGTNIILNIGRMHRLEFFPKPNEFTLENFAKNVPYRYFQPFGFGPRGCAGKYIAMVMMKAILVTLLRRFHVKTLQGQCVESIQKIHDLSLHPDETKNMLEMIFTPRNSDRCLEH

[6] = qHTS assay to identify aromatase inhibitors - cell viability counter screen (AID 743084);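 note: cells stimulated with testosterone during compound exposure; nearly all actives have a fitted effect of over 55% in size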; note: potency is the fitted concentration of half-maximal effect
[7] = target: Aryl hydrocarbon receptor (Homo sapiens) (UniProt P35869); test: qHTS assay to identify small molecule that activate the aryl hydrocarbon receptor (AhR) signaling pathway (AID 743085); note: nearly all actives have a fitted effect of over 15% in size; note: potency is the fitted concentration of half-maximal effect
Chain of Aryl hydrocarbon receptor (Homo sapiens) (P35869 whole entry, looked up): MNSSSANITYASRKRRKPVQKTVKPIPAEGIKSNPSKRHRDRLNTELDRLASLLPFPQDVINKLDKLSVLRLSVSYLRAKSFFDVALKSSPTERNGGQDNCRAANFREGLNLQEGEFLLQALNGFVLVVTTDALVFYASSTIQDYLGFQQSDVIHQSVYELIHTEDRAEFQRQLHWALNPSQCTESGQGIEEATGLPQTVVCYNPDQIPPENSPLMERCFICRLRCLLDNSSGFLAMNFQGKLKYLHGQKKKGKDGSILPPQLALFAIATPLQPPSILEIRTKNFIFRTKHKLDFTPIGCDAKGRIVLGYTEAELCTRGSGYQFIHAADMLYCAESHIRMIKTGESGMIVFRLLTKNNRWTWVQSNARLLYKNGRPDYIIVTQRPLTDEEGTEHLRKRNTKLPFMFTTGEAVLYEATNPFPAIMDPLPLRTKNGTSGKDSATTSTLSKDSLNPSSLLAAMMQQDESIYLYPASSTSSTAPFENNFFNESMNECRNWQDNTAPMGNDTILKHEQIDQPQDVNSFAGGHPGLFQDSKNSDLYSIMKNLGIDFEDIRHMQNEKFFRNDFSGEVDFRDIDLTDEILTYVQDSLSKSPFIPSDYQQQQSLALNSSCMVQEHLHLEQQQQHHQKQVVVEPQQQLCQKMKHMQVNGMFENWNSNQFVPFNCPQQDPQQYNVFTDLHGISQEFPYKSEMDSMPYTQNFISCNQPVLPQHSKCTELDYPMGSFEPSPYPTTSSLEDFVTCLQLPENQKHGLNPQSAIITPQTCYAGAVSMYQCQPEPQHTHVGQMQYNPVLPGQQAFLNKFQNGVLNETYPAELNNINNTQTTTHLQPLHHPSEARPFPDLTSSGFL
In short: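 Luminescence read-out: ONE-Glo reagent, 30 min at room temperature, in HG2L7.5c1 HepG2 reporter cells treated 24 h at 37C. Viability was measured beforehand by CellTiter-Fluor fluorescence after 30 min at 37C.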

[8] = target: Estrogen receptor (Homo sapiens) (UniProt P03372); test: qHTS assay to identify small molecule agonists of the estrogen receptor alpha (ER-alpha) signaling pathway using the BG1 cell line (AID 743079); note: nearly all actives have a fitted effect of over 20% in size; note: potency is the fitted concentration of half-maximal effect
Chain of Estrogen receptor (Homo sapiens) (P03372 whole entry, looked up): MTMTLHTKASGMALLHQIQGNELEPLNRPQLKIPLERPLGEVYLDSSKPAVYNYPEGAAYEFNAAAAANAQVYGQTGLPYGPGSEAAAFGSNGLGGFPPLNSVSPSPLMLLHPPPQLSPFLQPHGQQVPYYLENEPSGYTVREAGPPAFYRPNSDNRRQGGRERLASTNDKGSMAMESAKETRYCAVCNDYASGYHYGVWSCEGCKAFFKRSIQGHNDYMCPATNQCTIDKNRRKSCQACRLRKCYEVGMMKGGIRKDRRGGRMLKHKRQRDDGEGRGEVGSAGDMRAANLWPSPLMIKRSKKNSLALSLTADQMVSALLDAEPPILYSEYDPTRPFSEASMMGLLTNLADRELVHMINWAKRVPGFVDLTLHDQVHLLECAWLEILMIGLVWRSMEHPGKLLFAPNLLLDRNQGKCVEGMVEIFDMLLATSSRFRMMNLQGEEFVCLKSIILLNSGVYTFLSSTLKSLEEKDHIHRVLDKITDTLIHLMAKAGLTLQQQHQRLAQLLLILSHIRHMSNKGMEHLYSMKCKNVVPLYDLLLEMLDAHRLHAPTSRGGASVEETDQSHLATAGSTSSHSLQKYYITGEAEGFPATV

[9] = target: Estrogen receptor (Homo sapiens) (UniProt P03372); test: qHTS assay to identify small molecule agonists of the estrogen receptor alpha (ER-alpha) signaling pathway (AID 743075; calls by dose curve;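 note: HEK293 GripTite cells with ER-alpha and UAS-driven beta-lactamase reporter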)

Measured: Potency

O=C(/C=C/c1ccc(O)c(O)c1)O[C@@H]1C[C@](O)(C(=O)O)C[C@@H](O)[C@H]1O
inactive: [1] | [2] | [3]

Oc1ccc2c(c1)OCO2
not listed: [8] | [9]
inactive: all other assays above

CN1CCC[C@@H]1c1cccnc1
not listed: [8] | [9]
inactive: all other assays above

CC(C)c1cccc(C(C)C)c1NC(=O)NS(=O)(=O)c1cc(C(C)(C)O)co1
inactive: [1] | [2] | [3]

O=C(NS(=O)(=O)/C=C/c1cccs1)c1ccc(F)cc1Br
inactive: [1] | [2] | [3] | [5] | [6]
active: [8] 68.6 µM

c1ccc(-c2nc[nH]c2-c2ccccc2)cc1
not listed: [4] | [8] | [9]
inactive: all other assays above

COc1cc(C(C)(C)C)c(O)c(C(C)(C)C)c1
inactive: [1] | [2] | [3]

CC(C)(C)c1ccc(S)cc1
not listed: [4] | [8]
inactive: all other assays above

CCCCC(CC)(CO)CO
not listed: [4] | [8] | [9]
inactive: all other assays above

O=[N+]([O-])c1cc[n+]([O-])cc1
inactive: [1] | [2] | [9] | [3] | [7]

O=C(c1ccccc1)c1ccc2n1CCC2C(=O)O (centres undefined)
not listed: [4] | [8] | [9]
inactive: all other assays above

O=C(O)C(c1ccc(Cl)cc1)c1ccc(Cl)cc1
not listed: [5] | [7] | [8]
inactive: all other assays above

CCCCCCCCCCCCCCCC(=O)OC/C=C(C)/C=C/C=C(C)/C=C/C1=C(C)CCCC1(C)C
not listed: [4] | [8] | [9]
inactive: all other assays above

CCCCCC/C=C/C=O
not listed: [4] | [8] | [9]
inactive: all other assays above

N#Cc1c(F)cccc1F
not listed: [4] | [8] | [9]
inactive: all other assays above

CCCCCCCC/C=C\CCCCCCCC(N)=O
not listed: [4] | [8] | [9]
inactive: all other assays above

CC(C)c1ccccc1C(C)C
not listed: [4] | [8] | [9]
inactive: all other assays above

CNS(=O)(=O)Cc1ccc2[nH]cc(CCN(C)C)c2c1
not listed: [4] | [8] | [9]
inactive: all other assays above

COC(Cc1ccccc1)OC
not listed: [6] | [8]
inactive: all other assays above

C=CC(C)(CCC=C(C)C)OC(=O)c1ccccc1 (centres undefined)
inactive: [1] | [2] | [3]

Cc1ccccn1
inactive: [1] | [2] | [3] | [5] | [6]

CCN(CC)C(C)=O
not listed: [4] | [8] | [9]
inactive: all other assays above

Cc1ccc(C)o1
not listed: [4] | [8] | [9]
inactive: all other assays above

CC1CCc2cc(F)cc3c(=O)c(C(=O)O)cn1c23 (centres undefined)
inactive: [1] | [2] | [3]

CC1(C)[C@H]2CC[C@]1(C)[C@H](O)C2
not listed: [4] | [8] | [9]
inactive: all other assays above

NCc1ccccc1
inactive: [1] | [2] | [3]

COC(=O)CSc1cc(N=c2sc(=O)n3n2CCCC3)c(F)cc1Cl
not listed: [4] | [8] | [9]
inactive: all other assays above

CC[C@]12CCCN3CCc4c(n(c5ccccc45)C(=O)C1)[C@@H]32
inactive: [1] | [2] | [3] | [6]
active: [5] 11.4 µM

Oc1ccc(C(O)CNCCCCCCNCC(O)c2ccc(O)c(O)c2)cc1O (centres undefined)
inactive: [1] | [2] | [4] | [5] | [7]
active: [6] 21.1 µM

Nc1nc(CC(=O)O)cs1
inactive: [1] | [2] | [3] | [5] | [6]

Oc1ccc(Cc2ccccc2)cc1
inactive: [1] | [2] | [3]

CC(=O)OC/C=C/c1ccccc1
not listed: [4] | [8] | [9]
inactive: all other assays above

Cn1c(NCCN(CCO)CCCc2ccc([N+](=O)[O-])cc2)cc(=O)n(C)c1=O
not listed: [4] | [8] | [9]
inactive: all other assays above

Cc1ccc(O)c([C@H](CCN(C(C)C)C(C)C)c2ccccc2)c1
not listed: [4] | [8] | [9]
inactive: all other assays above

CCN(CC)CCOc1ccc2c(c1)C(=O)c1cc(OCCN(CC)CC)ccc1-2
inactive: [1] | [2] | [5] | [6] | [7]

S=C(S)NCCNC(=S)S
inactive: [1] | [3] | [5] | [6] | [7]

C[C@@H](C1=C(CCN(C)C)Cc2ccccc21)c1ccccn1
inactive: [1] | [2] | [3] | [6] | [7]

COc1ccccc1OC(=O)Oc1ccccc1OC
not listed: [4] | [8] | [9]
inactive: all other assays above

CC(=O)c1c(C)c([N+](=O)[O-])c(C(C)(C)C)c([N+](=O)[O-])c1C
not listed: [4] | [8] | [9]
inactive: all other assays above

Nc1nc(N)c(-c2ccccc2)s1
not listed: [4] | [8] | [9]
inactive: all other assays above

O=C(CC(=O)c1ccccc1)c1ccccc1
active: [7] 65.7 µM
inactive: [1] | [2] | [3] | [5] | [6]

O=S1(=O)c2cccc3cccc(c23)N1CCCN1CCN(c2ccc(F)cc2)CC1
inactive: [1] | [9] | [3] | [5]

Cc1cc(C)c(S(=O)(=O)O)cc1N=Nc1cc(S(=O)(=O)O)c2ccccc2c1O
inactive: [1] | [2] | [5] | [7]
active: [3] 54.5 µM | [6] 24.3 µM

CN1CCC(=C2c3ccccc3C=Cc3ccccc32)CC1
not listed: [2] | [4]
inactive: all other assays above

CCN(CCO)CCCC(C)Nc1ccnc2cc(Cl)ccc12 (centres undefined)
not listed: [4] | [8] | [9]
inactive: all other assays above

CC(=O)c1ccc2c(c1)[C@H](NC(=O)c1ccc(F)cc1)[C@@H](O)C(C)(C)O2
inactive: [1] | [2] | [3] | [5] | [7]

CC(C)(C)c1cc(CO)cc(C(C)(C)C)c1O
inactive: [1] | [9] | [3] | [6] | [7]
active: [4] 69.9 µM

CCCC[C@H]1CN(CC2CCOCC2)C(=O)OC12CCN(C1(C)CCN(C(=O)c3c(C)ncnc3C)CC1)CC2
not listed: [4] | [8] | [9]
inactive: all other assays above

Cl/C(=C\n1cncn1)c1ccc(Cl)cc1Cl
inactive: [1] | [2] | [3] | [6] | [7]

CCC(=O)OC(C)(C)C1CC=C(C)CC1 (centres undefined)
not listed: [2] | [7] | [8]
inactive: all other assays above

CCCCCC(CO)CCC (centres undefined)
inactive: [1] | [2] | [5] | [6] | [7]

O=C(O)/C=C/c1cnc[nH]1
not listed: [4] | [8] | [9]
inactive: all other assays above

Cc1c(Cn2ccnc2)c2ccccc2n1CCC(=O)O
inactive: [1] | [3] | [5] | [6]

CCCCOC(=O)c1ccccc1C(=O)OCC(CC)CCCC (centres undefined)
not listed: [2] | [6]
inactive: all other assays above

CCCCCCCCCCCCCCCCCBr
not listed: [4] | [8] | [9]
inactive: all other assays above

CC(C)(C)C(=O)OCOP(=O)(COCCn1cnc2c(N)ncnc21)OCOC(=O)C(C)(C)C
not listed: [4] | [8] | [9]
inactive: all other assays above

O=CNc1ccccc1
inactive: [1] | [2] | [3] | [5] | [7]

CCCCCc1ccc(N)cc1
not listed: [2] | [4] | [5]
inactive: all other assays above

Cn1c(N)nc2nc[nH]c2c1=O
not listed: [4] | [8] | [9]
inactive: all other assays above
